Assay results reported in PubChem BioAssay (NCATS).
Results filed as inconclusive are left out. Entries that show only a call come without a potency. Calls of active or inactive are those of the source. Unless noted, calls follow the shape of the dose curve; as a rule, active = well fitted inhibition curve with a large enough effect; inconclusive = small, poorly fitted or top-dose-only effect; inactive = no such curve, though single readings can be large or run the other way. Residues, ends and D or L forms follow the SMILES beside them. *: point of attachment. Cbz = O=C(OCc1ccccc1)*; CH2Cl = ClC*

Key:
[1] = biological target: Aldehyde dehydrogenase, mitochondrial (Homo sapiens) (UniProt P05091); assay: qHTS for Inhibitors of the Aldehyde Dehydrogenase Family (ALDH2) Confirmatory screens (AID 2061303; active = well fitted inhibition curve with a large enough effect; title and protocol of this record describe different tests; also: nearly all actives have a fitted effect of over 45% in size; also: potency is read from the fitted curve at half-maximal effect)
[2] = qHTS for Inhibitors of the Aldehyde Dehydrogenase Family (ALDH1A2, ALDH1A3, ALDH2, ALDH3A1) (AID 2061307); also: nearly all actives have a fitted effect of over 50% in size; as to potency: test system not described further here; potency is read from the fitted curve at half-maximal effect
[3] = biological target: Retinaldehyde dehydrogenase 3 (Homo sapiens) (UniProt P47895); assay: qHTS for Inhibitors of the Aldehyde Dehydrogenase Family (ALDH1A3) Confirmatory screens (AID 2061311); also: nearly all actives have a fitted effect of over 60% in size; also: potency is read from the fitted curve at half-maximal effect
[4] = biological target: Retinal dehydrogenase 2 (Homo sapiens) (UniProt O94788); assay: qHTS for Inhibitors of the Aldehyde Dehydrogenase Family (ALDH1A2) Confirmation screens (AID 2061314); also: nearly all actives have a fitted effect of over 65% in size; also: potency is read from the fitted curve at half-maximal effect
[5] = biological target: Retinaldehyde dehydrogenase 3 (Homo sapiens) (UniProt P47895); assay: qHTS for Inhibitors of the Aldehyde Dehydrogenase Family (ALDH1A3) Primary screen (AID 2061315)
[6] = biological target: Aldehyde dehydrogenase 1A1 (Homo sapiens) (UniProt P00352); assay: qHTS for Inhibitors of the Aldehyde Dehydrogenase Family (ALDH1A1) Confirmatory screens (AID 2061316); also: nearly all actives have a fitted effect of over 65% in size; also: potency is read from the fitted curve at half-maximal effect

Row | Structure (SMILES) | Potency [1] | Potency [2] | Potency [3] | Potency [4] | Potency [5] | Potency [6]
1 | Fc1c(-c2ccc3ncnc(NCc4cccs4)c3c2)ccc2c1OCO2 | inactive | inactive | inactive | inactive | inactive | inactive
2 | O=c1cc(-c2ccccn2)oc2c(Nc3ccccc3)nccc12 | inactive | inactive | 20 µM (active) | – | – | –
3 | O=C1Cc2cc(C(=O)c3ccco3)ccc2N1 | 1.01 µM (active) | 0.565 µM (active) | 0.896 µM (active) | 2.52 µM (active) | inactive | –
4 | CCn1cc2nc(SCc3cccc(C)c3)n(CCc3ccccc3)c(=O)c2n1 | 28.2 µM (active) | 3.98 µM (active) | 1.26 µM (active) | 3.24 µM (active) | – | –
5 | NC(=O)C1CCN(c2nccc(-c3ccc4c(c3)OCCO4)n2)CC1 | 5.65 µM (active) | 7.98 µM (active) | 14.1 µM (active) | 14.2 µM (active) | inactive | 0.798 µM (active)
6 | O=C(O)c1cccnc1SC1=NS(=O)(=O)c2ccccc21 | inactive | inactive | inactive | 31.8 µM (active) | inactive | –
7 | CC(C)C[C@H](NC(=O)CNC(=O)OCc1ccccc1)C(=O)N[C@@H](Cc1ccccc1)C(=O)CCl (Cbz-Gly-Leu-Phe-CH2Cl) | inactive | inactive | inactive | 8.96 µM (active) | inactive | inactive
8 | Cc1nc(SCC(=O)c2ccc(F)cc2)n[nH]1 | inactive | inactive | inactive | inactive | inactive | inactive
9 | CC(C)(C)OC(=O)N1CCN(c2ccc(NCc3cncc(-c4ccc(C#N)cc4)c3)cc2)CC1 | 1.79 µM (active) | 0.634 µM (active) | inactive | inactive | inactive | inactive
10 | CC(C)(C)OC(=O)N1CCN(c2ccc(NCc3ccc(-c4ccccc4F)o3)cc2)CC1 | 1.27 µM (active) | 12.7 µM (active) | inactive | inactive | inactive | –
11 | Cc1noc(C)c1-c1cccc(-c2nn3c(=O)cc(N4CCNCC4)nc3s2)c1 | 3.98 µM (active) | 0.891 µM (active) | 17.8 µM (active) | 6.31 µM (active) | inactive | –
12 | O=S(=O)(Nc1cc(O)cc2cccnc12)c1ccc(Br)s1 | inactive | inactive | inactive | 0.634 µM (active) | – | –
13 | O=C(Nc1cc(Cc2ccccc2)ccn1)c1ccc(-c2cccc([N+](=O)[O-])c2)o1 | 11.2 µM (active) | 7.08 µM (active) | 7.94 µM (active) | 5.01 µM (active) | inactive | –
14 | N#Cc1c(-c2ccc(C(=O)c3ccc(O)cc3)cc2)no[n+]1[O-] | 10 µM (active) | 11.3 µM (active) | 15.8 µM (active) | 0.712 µM (active) | inactive | 12.7 µM (active)
15 | COc1ccc(-c2ccc(CNc3ccc(N4CCN(C(=O)OC(C)(C)C)CC4)cc3)o2)cc1 | 1.13 µM (active) | inactive | inactive | 11.3 µM (active) | inactive | 11.3 µM (active)
16 | Cc1ccc(C(=O)N2CCC(CCC(=O)N3CCCCC3)CC2)cc1 | inactive | inactive | inactive | inactive | – | –
17 | N#Cc1c(-c2ccc3c(c2)OCO3)no[n+]1[O-] | inactive | 1.13 µM (active) | inactive | 10.1 µM (active) | inactive | inactive
18 | O=c1c(Nc2ccc(Cl)c(Cl)c2)c(Nc2nnc(-c3ccncc3)s2)c1=O | 2 µM (active) | 11.3 µM (active) | 11.2 µM (active) | 3.98 µM (active) | inactive | 8.96 µM (active)
19 | O=C(NCc1ccc(F)c(F)c1)c1ccc2nnc(-c3cccc(C(F)(F)F)c3)n2c1 | inactive | 8.91 µM (active) | inactive | inactive | – | inactive
20 | COc1ccc(-c2nc(CNS(=O)(=O)c3ccc(F)cc3)cs2)cc1 | 11.2 µM (active) | inactive | inactive | – | – | inactive
21 | COc1ccnc(NC(=S)N2CCN(c3cccc(C(F)(F)F)c3)CC2)c1 | 12.6 µM (active) | 8.91 µM (active) | 7.12 µM (active) | 22.5 µM (active) | – | 10.1 µM (active)
22 | CC(C)(C)OC(=O)N1CCN(c2ccc(NCc3ccc(-c4cccc([N+](=O)[O-])c4)o3)cc2)CC1 | 0.896 µM (active) | 4 µM (active) | inactive | – | inactive | 14.2 µM (active)
23 | COc1ccc(N2CCN(c3nc(C(=O)NCc4cccc(C)c4)cs3)CC2)cc1 | inactive | 2.51 µM (active) | inactive | inactive | – | inactive
24 | COc1ccc(-c2nc3cccc(OC)c3c(=O)n2Cc2ccccc2)cc1COc1ccc(NC(C)=O)cc1 | 28.2 µM (active) | 2.01 µM (active) | 25.1 µM (active) | – | – | 12.7 µM (active)
25 | Cn1ncc2c(C(=O)NCC(F)F)cc(-c3cccc(C(F)(F)F)c3)nc21 | inactive | inactive | 0.794 µM (active) | inactive | – | inactive
26 | CCc1ccc(-n2c(SCc3cccc(F)c3)nc3[nH]ncc3c2=O)cc1 | inactive | inactive | 15.8 µM (active) | inactive | – | 1.82 µM (active)
